# Compounds with a hit are over-represented: about 19% of the library has one in this group of screens.
# TDP1 cell noCPT – qHTS for Inhibitors of human tyrosyl-DNA phosphodiesterase 1 (TDP1): qHTS in cells in absence of CPT; DT40 Tdp1-/- hTDP1 cells, no CPT, ATP luminescence, 48 h; Potency, µM (series often up to 46.2 µM), for inactives: at the top dose activity change, negative = growth inhibition, most hits filed as inhibitors; 15% of 420,000 active; also: potency is read from the fitted curve at half-maximal effect; nearly all actives have a fitted effect of over 55% in size
#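 DT40 Tdp1-/-;hTDP1 cells, no CPT (DMSO vehicle only), 400 cells/well; compounds pin-transferred; ≥48 hr, 37 °C; CellTiter-Glo 30 min RT dark, luminescence read.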
# HT1080 IDH1KD tx – HT-1080 IDH1 knockdown cell toxicity (counter line). Potency, µM (top dose mostly 46.1 µM), for inactives: at the top dose activity, negative = toxicity, most hits filed as cytotoxic. AID 686971. HT-1080 IDH1 knockdown viability, ATP luminescence, 48 h. 2% of 360,000 active;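 also: potency is read from the fitted curve at half-maximal effect; 0% = DMSO wells and -100% = cell-free medium wells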
#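 % activity derives from luminescence (CellTiter-Glo), normalised to DMSO and no-cell wells. HT-1080-IDH1KD cells, 750/well, had 48 h compound exposure at 37 °C.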
# DT40 TDP1 CPT – DT40-hTDP1 cell growth loss with CPT; chicken DT40 Tdp1-/-;hTDP1 cells + 20 nM CPT, ATP luminescence, 48 h; 12% of 420,000 active; Potency, µM (highest dose often 46.2 µM), for the others: top-dose activity change, negative = growth inhibition, hits mostly inhibitors; also: potency is read from the fitted curve at half-maximal effect; nearly all actives have a fitted effect of over 55% in size
#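 Cell growth measured by CellTiter-Glo luminescence after a minimum 48 h, 37 C compound exposure with 20 nM CPT in Tdp1-knockout DT40 cells stably expressing hTDP1, seeded 400/well; qHTS titration format.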
# IL-1B inflam inh – blocks inflammasome-driven IL-1 beta release | activity change, % at 57.5 µM | THP-1 LPS/ATP IL-1B secretion, AlphaLISA, 16 h; stronger effect = lower value | 4.7% of 360,000 active | AID 743279; in the data active = activity change below about -50%; inconclusive = mostly about -30% to -49%
#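 Secreted IL-1B measured by AlphaLISA bead assay after 16 h compound exposure of THP-1 cells; compounds (final up to 57.5 uM) added 1 h before LPS (250 ng/mL) and ATP (1.25 mM) stimulation; lower signal means less secretion.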
# HT1080-NT tox – kills 2HG-producing HT-1080-NT fibrosarcoma cells. HT-1080-NT fibrosarcoma viability, CellTiter-Glo ATP luminescence, 48 h. Potency, µM (doses to about 46.1 µM), without a hit: at the highest dose activity, negative = less viability, most hits filed as cytotoxic. 1.6% of 360,000 active;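 also: NT is the 2HG producing partner of a matched IDH1 knockdown line; potency is read from the fitted curve at half-maximal effect; 0% = DMSO-treated cells and -100% = media-only wells without cells; nearly all actives have a fitted effect of over 55% in size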
#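 Compounds were tested in concentration-response format on HT-1080-NT cells for 48 hours at 37 degrees C. Cell viability came from CellTiter-Glo luminescence; curves were classified by r2, response magnitude and activity.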
# An asterisk follows results filed as active; i = inactive; ? = inconclusive; . = no result shown; [ ] = another dose, or the depositor's remark. Unless noted, calls follow the shape of the dose curve; as a rule, active = well fitted curve in the direction sought with a large enough effect; inconclusive = small, poorly fitted or top-dose-only effect, or another doubt; inactive = no such curve, though single readings can be large; an effect the other way counts as inactive or inconclusive. Unless noted, % is scaled to controls: 0 for no effect and ±100 for the full control effect.
SMILES,TDP1 cell noCPT,HT1080 IDH1KD tx,DT40 TDP1 CPT,IL-1B inflam inh,HT1080-NT tox
CCc1nc(N)nc(N)c1-c1ccc(Cl)cc1,0.65µM*,1.2µM*,0.94µM*,-25,0.82µM*
O=C(NNC(=O)c1ccccc1OCc1ccccc1)c1ccccc1F,-18%,-11%,-1%,-14,-6%
Cc1ccc(C(C)(C)C)c(SCC(=O)Nc2nnc(C)s2)c1,-12%,-14%,2%,1,3%
O=[N+]([O-])c1ccc2nc(C(O)C(O)c3nc4ccc([N+](=O)[O-])cc4[nH]3)[nH]c2c1 (centres undefined),-27%,-9%,-17%,21,-4%
COc1cccc(NC(=O)c2cn(C3CCCCC3)c(=O)c3c2c2ccccc2n3C)c1,?,.,-24%,.,.
COc1ccc(Cl)cc1N(CC(=O)Nc1ccc2c(c1)OCO2)S(C)(=O)=O,-25%,-6%,-16%,-9,-12%
O=C(C1=C[C@H](c2csc3ccccc23)C[C@H](OCc2ccc(CO)cc2)O1)N1CCOCC1,?,8%,?,-7,2%
COc1ccc(CCn2c(=N)c(C(=O)NC3CCCCC3)cc3c(=O)n4ccccc4nc32)cc1,4.1µM*,6%,6.5µM*,-13,-1%
CC(C)N1CCC1(C)C(=O)Nc1nc2ccccc2[nH]1 (centres undefined),7%,0%,2%,11,0%
Cn1c(SCC(=O)N(C2CCCCC2)C2CCCCC2)nnc1-c1cccs1,16µM*,3%[9.24 µM],?,-5,?
Cc1cc([N+](=O)[O-])ccc1NCc1ccc2c(c1)OCCO2,-27%,-18%,-30%,-51*,-27%
O=C(Nc1ccc(-c2cn3ccccc3n2)cc1)c1cccs1,15µM*,?,18µM*,-93*,-29%
COC(=O)C1=C(C)NC(=O)NC1c1ccc(-c2ccc(Cl)cc2)o1 (centres undefined),?,-25%,-28%,0,-3%
CCN=c1sc(C(=O)NCCc2ccccc2)cc(=O)n1CC,18µM*,?,?,-10,?
CSc1nc2nccc(-c3ccc(Cl)cc3)n2n1,-12%,-4%,-6%,-16,-6%
CC(=O)Nc1ccc(S(=O)(=O)N2CCN(Cc3csc(C)n3)CC2)cc1,-14%,1%,7%,0,6%
COC(=O)[C@@H](NC(=O)C1CCCN(c2nc(C)c3ccc(C)cc3n2)C1)C(C)C (some centres undefined),?,.,14%[9.04 µM],.,.
CCC(C)NC(=O)C1CCC(CNS(=O)(=O)c2ccc(Cl)cc2)CC1 (centres undefined),-4%,.,-27%,.,.
CN1CCN(Cn2cc(/C=C/C(=O)c3ccccc3)c3ccccc32)CC1,?,0%,-26%,-66*,5%
CC1(C)S[C@@H]2[C@H](NC(=O)C(c3ccccc3)S(=O)(=O)O)C(=O)N2[C@H]1C(=O)O (some centres undefined),1%,.,-5%,.,.
Cc1nc(N2CCC(C)CC2)c2oc3ccccc3c2n1,?,?,?,-15,?
C=CCNc1nc(NCCOC)c2sc(-c3ccccc3)cc2n1,13µM*,?,?,-113*,?
CCN(CC)c1ccc(/C=N/NC(=O)c2c(Cl)cnn2C)c(O)c1,5.8µM*,?,3.7µM*,69,?
Nc1ccc(OCc2ccccc2)cc1[N+](=O)[O-],-7%,-26%,-12%,-8,3%
CN(C)CCCNc1nc2cc(-c3ccc(C(=O)N4CCN(C)CC4)cc3)sc2c(=O)n1C,?,4%,-1%,11,-21%
SMILES,TDP1 cell noCPT,HT1080 IDH1KD tx,DT40 TDP1 CPT,IL-1B inflam inh,HT1080-NT tox
COc1ccc(/C(C)=N/NC(=O)c2cccc(S(=O)(=O)N3CCCC3)c2)c(O)c1,2.9µM*,?,5.2µM*,115,?
COc1ccc(CCN2CN(S(=O)(=O)c3ccc(OC)cc3)c3nc4ccccc4nc32)cc1,?,-8%,?,2,-3%
Cc1[nH]n2c(=O)cc(-c3ccccc3Cl)nc2c1-c1ccccc1,2.6µM*,.,9.2µM*,.,.
CC(C)C(c1nnnn1C(C)(C)C)N1CCN(c2cccc(Cl)c2)CC1 (centres undefined),13µM*,-7%,18µM*,9,-3%
COc1ccc(CN2CCCC(c3nc(-c4ccncc4)ncc3-c3ccccc3)C2)cc1OC (centres undefined),-3%,.,-5%[9.04 µM],.,.
COCCc1nn2c(=O)cc(COC(=O)c3ccccc3C)nc2s1,-19%,.,0%,.,.
CCC(=O)Nc1cccc(C(=O)c2ccc(C)c(C)c2)c1,21µM*,-3%,-29%,?,8%
OCCOCCN1CCN(C(c2ccccc2)c2ccc(Cl)cc2)CC1 (centres undefined),?,-28%,?,-6,-15%
COc1cc(OC)cc(C(=O)Nc2ccccc2-c2nc3ccccc3s2)c1,5.8µM*,.,10µM*,.,.
Cc1cc(NS(=O)(=O)c2ccc(NC(=O)c3ccc(Cl)nc3)cc2)nc(C)n1,-18%,-4%,-3%,-2,-2%
COc1cc(/C=C/c2ccc3ccccc3n2)cc(OC)c1OC,0.071µM*,.,0.16µM*,.,.
CC(C)(C)c1ccc(C(=O)N2CCC(C(=O)NCCC3=CCCCC3)CC2)cc1,18µM*,?,?,-4,-28%
Cc1ccc(-n2nc(-c3ccccc3)cc2Nc2ccccc2N)cc1,-16%,16%,-9%,-22,16%
Cn1c(=O)[nH]c(=O)c2c1nc(N1CCCCCC1)n2Cc1cccc2ccccc12,16µM*,12%,-21%,-14,12%
COc1ccccc1C(=O)NC(=O)COC(=O)CNC(=O)c1ccccc1F,3%,9%,-2%,-10,1%
N=c1c2c(-c3ccccc3)c(-c3ccccc3)n(Cc3ccco3)c2ncn1CCN1CCOCC1,?,?,?,-81*,?
Cc1cccc(C)c1NC(=O)Cn1c(=O)cc(C)c2c(C)nn(-c3cccc(Cl)c3C)c21,-29%,.,-26%,.,.
COc1ccc(-c2nc3ccc(Cl)cn3c2Cc2cccc(Cl)c2)cc1OC,?,-15%,?,-18,-19%
COc1cc(NC(=O)c2ccc3oc(=O)c(S(=O)(=O)c4ccccc4)cc3c2)cc(OC)c1,-7%,.,-9%,.,.
COc1ccc(CCNC(=O)Cc2ccc(OC)c(OC)c2)cc1OC,?,-5%,?,-10,-5%
COc1ccc(C(=O)OCC2CC(c3ccccc3)=NO2)cc1OC (centres undefined),?,11%,23µM*,-13,11%
O=[N+]([O-])c1ccc(Cl)c(S(=O)(=O)Nc2ccc(-c3ccc(N4CCCC4)nn3)cc2)c1,4%,-12%,18%,-85*,-4%
COc1cccc(C(=O)c2c(-c3ccccc3)ncc3cc(OC)c(OC)cc23)c1,?,-17%,?,?,-5%
CCCCNC(=O)C1(C)CCCCN1C(=O)c1cc(OC)ccc1Br (centres undefined),?,?,?,-96*,9%
CSCCC1NC(=O)N(CC(=O)Nc2ccc3c(c2)OCCO3)C1=O (centres undefined),0%,-2%,-1%,-11,1%
COC(=O)c1ccc(CN2C(=O)c3ccccc3C2=O)cc1,0%,15%,5%,3,11%
CCc1ccc(-c2nn(-c3ccc(OC)cc3)c3c2cnc2ccc(OC)cc23)cc1,6.5µM*,.,?,.,.
